This is a sample that favours compounds with a hit; in the whole collection about 3.9% have one here.
Autofluor counter: counter-screen for toxin protease inhibitors: compound fluorescence; compound autofluorescence counterscreen, microsphere flow cytometry; hits give high values; fluorescence intensity (concentration not given with the values); 360,000 compounds, 3.1% hits; AID 624483; in the data active = fluorescence intensity above about 16000; inconclusive = no clear call, values can overlap the other calls
SARS 3CLpro inh: SARS-CoV 3CLpro protease inhibitors, primary screen, biochemical, quenched FRET; Replicase polyprotein 1ab (Severe acute respiratory syndrome coronavirus), P0C6X7; recombinant SARS-CoV 3CLpro, quenched FRET peptide cleavage; inhibition, % at 6 µM; 290,000 compounds, 0.14% hits; AID 1706, 2009; in the data active = inhibition above about 12%
DUSP3 inh: VHR1 phosphatase inhibitors, primary screen, biochemical, absorbance, uHTS; Dual specificity protein phosphatase 3 (Homo sapiens), P51452; 290,000 compounds, 0.52% hits; inhibition, % at 13.3 µM; recombinant VHR phosphatase, pNPP absorbance; in the data active = inhibition above about 50%
BoNT-F LC inh: BoNT/F light chain protease inhibitors, primary screen, biochemical, flow cytometry, MLPCN library. AID 588497, 2011. inhibition, % at 10 µM. Multiplex microsphere protease cleavage assay. Botulinum neurotoxin type F light chain protease (Clostridium botulinum). 360,000 compounds, 0.22% hits; in the data active = inhibition above about 35%, passing the limit was not always enough; inconclusive = no clear call, values can overlap the other calls; note: plate controls were buffer without enzyme for full effect and enzyme alone for no effect
BoNT A protease: BoNT/A light chain protease inhibitors, primary screen, biochemical, flow cytometry, MLPCN library. Botulinum neurotoxin type A light chain protease (Clostridium botulinum A str. ATCC 3502). multiplex microsphere protease substrate cleavage. inhibition, % at 10 µM. 360,000 compounds, 0.17% hits. AID 588499, 2011; note: plate controls were buffer without enzyme for full effect and enzyme alone for no effect
Anthrax LF inh2: Bacillus anthracis LF protease inhibitors, primary screen, biochemical, multiplex microsphere, MLPCN library | 360,000 compounds, 0.12% hits | multiplex microsphere protease cleavage assay | inhibition, % at 10 µM | Lethal factor (Bacillus anthracis), P15917 | AID 588501, 2011; note: plate controls were buffer without enzyme for full effect and enzyme alone for no effect
Starred values were filed as active, the others as inactive; ? = inconclusive; . = no result given; ! = not active in a repeat. Cut-off read from the data, not from the text of the source, unless noted: active = inhibition above about 30%; inconclusive = no clear call, values can overlap the other calls; inactive = below that.

SMILES	Autofluor counter	SARS 3CLpro inh	DUSP3 inh	BoNT-F LC inh	BoNT A protease	Anthrax LF inh2
Cc1ccc(NC(=O)C2=C(C(=O)O)CCCC2)cc1Br	15659	-2.7	12.2	?	-44.4	-23.4
Cc1nn(Cc2ccc(Cl)c(Cl)c2)c(C)c1NC(=O)c1cc(-c2ccco2)on1	21457*	1.9	4.4	-3.9	-1.9	-0.7
COc1cccc(OCc2nnc(SCC(=O)NCc3ccco3)n2CCc2ccccc2)c1	20143*	-2.5	28.0	2.0	1.2	-3.1
CCCn1c(SCC(=O)Nc2cc(C(=O)O)ccc2C)nc2sc3c(c2c1=O)CCC3	4175	.	.	-2.7	0.1	-2.6
CCN(CC)c1ccc2cc(C(=O)NCc3ccc(F)cc3)c(=N)oc2c1	11232	-17.6	18.8	15.6	18.0	8.8
O=C(c1cccs1)N1CCN(C2CCCCC2)CC1	20556*	-2.1	39.4	3.8	?	-3.6
CCN1CCN(C(=O)C(C)Nc2ccc(OC)cc2OC)CC1 (stereo not given)	3242	3.4	9.1	-59.6	1.3	-24.0
CC(C)c1nc2ccccc2c2nnc(SCC(=O)NCc3ccco3)n12	10913	0.7	18.0	4.5	-1.5	-1.8
CCCC(=O)Nc1cc(-c2nn(C)c(=O)c3ccccc23)ccc1N1CCCCC1	16901*	0.7	.	-1.3	-2.1	-2.8
O=C(OCCN1C(=O)c2cccc3c(N4CCOCC4)ccc(c23)C1=O)c1ccc(Cl)cc1Cl	4710	1.6	32.7	19.1	51.3*	23.6
C[C@H]1CN([C@@H](C)CO)C(=O)CCCn2cc(nn2)CO[C@@H]1CN(C)C(=O)Nc1ccccc1C(F)(F)F	3301	.	.	7.8	0.0	-3.4
COc1ccccc1C(=O)NC(=O)COC(=O)CNC(=O)c1ccc(Cl)c([N+](=O)[O-])c1	?	.	.	-14.0	4.5	-0.9
Oc1ccccc1C1N=C(c2ccccc2)NC(c2ccccc2)=N1	22671*	2.8	-12.3	-0.4	1.1	0.3
CC(SC1CCCC1)C(=O)Nc1ccnn1C(C)C (stereo not given)	20011*	-2.1	29.0	-1.4	?	-8.4
CC(C)COC(=O)CNc1n[nH]c(=S)[nH]c1=O	10488	0.1	10.8	-6.9	-0.6	1.2
Nn1c(SCC(=O)N2CCOCC2)nnc1-c1ccc(Cl)cc1Cl	8448	-1.6	-13.1	-4.5	-1.0	1.2
C=CCNC(=S)Nc1ccccc1	9515	0.2	12.7	0.0	0.6	-4.8
COc1ccc(CNC(=O)CCC(=O)Nc2ccc(Cl)cc2)cc1	3991	-1.2	0.7	-0.3	0.4	-12.7
O=C1c2ccccc2C(=O)N1CCSc1nncs1	10027	-2.7	12.0	-4.3	0.4	-6.6
N#CCCN/N=C(\Cc1nc2ccccc2[nH]1)c1ccccc1	22721*	1.1	10.7	-1.5	3.4	1.5
CC1(C(=O)NCc2ccccc2)CCC(=O)N1CCCn1ccnc1 (stereo not given)	6086	.	.	0.3	0.5	2.1
Cc1cccc(NC(=O)CSCC(=O)Nc2sccc2C#N)c1	5102	.	.	-1.3	1.1	-2.1
Cc1ccc(NC(=O)CNC(=O)C2CCCCC2)nc1	5836	.	.	3.3	-3.8	-1.0
CC1(C)CC(=O)C(C=NCCCN2CCCC2=O)=C(O)C1	5192	3.6	29.5	-1.9	0.1	0.3
CSCCC1NC2(C(=O)Nc3c(C)cc(Cl)cc32)[C@@H]2C(=O)N(C3CCCC3)C(=O)[C@H]12 (stereo not given in full)	23955*	4.0	21.4	-4.6	?	-6.0
SMILES	Autofluor counter	SARS 3CLpro inh	DUSP3 inh	BoNT-F LC inh	BoNT A protease	Anthrax LF inh2
Cc1ccc(S(=O)(=O)N2CCc3ccccc3C2)cc1	2978	-0.9	52.0*	-9.1	-0.8	-10.2
CCC1CCCCN1Cc1c(O)ccc2c(=O)c(-c3ccccc3OC)coc12 (stereo not given)	3907	.	.	4.4	-3.7	-4.4
CCN(CC)CCN1C(=O)C(=O)/C(=C(/O)c2ccc(S(=O)(=O)N3CCOCC3)cc2)C1c1ccc(C)cc1 (stereo not given)	6429	1.1	-0.7	-25.8	-4.4	-8.4
O=S(=O)(c1ccc(-c2csc(-c3cccnc3)n2)cc1)N1CCCCC1	22447*	2.7	13.3	-1.5	0.4	-4.3
Clc1ccc(-c2noc(CCCOc3ccccc3)n2)cc1	11319	-1.6	24.7	-6.0	-0.6	-0.5
OCC1(Cc2ccccc2F)CCCN(Cc2c(F)ccc(F)c2F)C1 (stereo not given)	4119	3.5	17.9	?	3.3	5.5
COc1ccc(/C=C/C(=O)c2sc(-c3ccccc3)nc2C)cc1	23221*	1.7	-0.1	-2.3	2.1	3.4
CCn1cc(C(=O)Nc2ccccc2C(=O)OC)cn1	3528	.	.	?	2.8	1.9
CC(=O)c1cc(C)ccc1OC(=O)c1ccncc1	3111	-0.7	-1.9	?	1.3	-13.4
CC(C)N1C(=O)CCC1C(=O)NC1CCCC1 (stereo not given)	20690*	-2.9	41.3	9.0	6.5	-3.7
Cc1cccc(OCCC(=O)Nc2ccc(C)c(S(=O)(=O)N3CCCCC3)c2)c1	2562	11.4	51.3*	-0.7	0.8	0.6
Cc1ccccc1-n1c(C)nnc1SCc1nc2ccccc2s1	11103	7.6	7.2	-20.2	0.7	-0.3
CC(=O)Nc1cccc(NC(=O)CCn2cnc3cc(C)c(C)cc32)c1	22641*	-4.1	6.7	-1.9	-0.2	-1.7
N#Cc1cc(Cl)c(N2CCOCC2)cc1C#N	4652	-3.8	21.8	-11.5	-0.3	-2.4
O=C(NCCc1ccccc1)c1nc2c(nnn2Cc2ccccc2Cl)c(=O)[nH]1	16657*	-0.3	31.3	-3.5	-1.9	-5.3
COc1ccc(OC)c(NC2c3ncccc3C(=O)N2Cc2ccco2)c1 (stereo not given)	16912*	-2.3	27.6	-9.5	-1.5	-5.0
CCCCn1c(O)c(C(C)=Nc2ccc(OCC)cc2)c(=O)[nH]c1=O	3391	-0.5	13.4	-11.6	-0.5	-3.1

Screens: PubChem BioAssay, several laboratories
